# Measurements from the supplement of paper PMC8728848.
# Many of the other results were omitted from the sample, so the strongest signals are more common in it than they were.
# B1: ECL (Erythrina cristagalli), Q6YD91 (protein)
# chain: VETISFSFSEFEPGNNDLTLQGAAIITQSGVLQLTKINQNGMPAWDSTGRTLYTKPVHIWDMTTGTVASFETRFSFSIEQPYTRPLPADGLVFFMGPTKSKPAQGYGYLGVFNNSKQDNSYQTLAVEFDTFSNPWDPPQVPHIGIDVNSIRSIKTQPFQLDNGQVANVVIKYDASSKILLAVLVYPSSGAIYTIAEIVDVKQVLPEWVDVGLSGATGAQRDAAETHDVYSWSFHASLPETND
# What was measured:
# Experiment in all cases: glycan array binding signal (z-score within array); higher = stronger binding
# Settings in all cases: glycan notation: IUPAC condensed, linker removed
# [1] = biological target: Gal(b1-4)GlcNAc(b1-3)Gal(b1-4)GlcNAc(b1-3)Gal(b1-4)GlcNAc(b1-3)Gal(b1-4)GlcNAc(b1-3)Gal(b1-4)GlcNAc(b1-2)Man(a1-3)[Gal(b1-4)GlcNAc(b1-3)Gal(b1-4)GlcNAc(b1-3)Gal(b1-4)GlcNAc(b1-3)Gal(b1-4)GlcNAc(b1-3)Gal(b1-4)GlcNAc(b1-2)Man(a1-6)]Man(b1-4)GlcNAc(b1-4)GlcNAc
# In short: (§1)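 The Consortium for Functional Glycomics database supplied 3228 glycan arrays, of which those lacking an available protein sequence were dropped. The binding signal, a within-array Z-score, was averaged across arrays of the same protein sequence and across linkers. Negative scores can be read as non-binding.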
# [2] = biological target: Gal(b1-4)GlcNAc(b1-3)Gal(b1-4)GlcNAc(b1-3)Gal(b1-4)GlcNAc(b1-3)Gal(b1-4)GlcNAc(b1-3)Gal(b1-4)GlcNAc(b1-2)[Gal(b1-4)GlcNAc(b1-3)Gal(b1-4)GlcNAc(b1-3)Gal(b1-4)GlcNAc(b1-3)Gal(b1-4)GlcNAc(b1-3)Gal(b1-4)GlcNAc(b1-6)]Man(a1-6)[Gal(b1-4)GlcNAc(b1-3)Gal(b1-4)GlcNAc(b1-3)Gal(b1-4)GlcNAc(b1-3)Gal(b1-4)GlcNAc(b1-3)Gal(b1-4)GlcNAc(b1-2)Man(a1-3)]Man(b1-4)GlcNAc(b1-4)[Fuc(a1-6)]GlcNAc
# In short: as §1
# [3] = biological target: Gal(b1-4)GlcNAc(b1-3)Gal(b1-4)GlcNAc(b1-3)Gal(b1-4)GlcNAc(b1-3)Gal(b1-4)GlcNAc(b1-3)Gal(b1-4)GlcNAc(b1-3)Gal(b1-4)GlcNAc(b1-2)Man(a1-3)[Gal(b1-4)GlcNAc(b1-3)Gal(b1-4)GlcNAc(b1-3)Gal(b1-4)GlcNAc(b1-3)Gal(b1-4)GlcNAc(b1-3)Gal(b1-4)GlcNAc(b1-3)Gal(b1-4)GlcNAc(b1-2)Man(a1-6)]Man(b1-4)GlcNAc(b1-4)GlcNAc
# In short: as §1
# [4] = biological target: Gal(b1-4)GlcNAc(b1-3)[Gal(b1-4)GlcNAc(b1-6)]Gal(b1-4)GlcNAc
# In short: as §1
# Gal3S(b1-3)GlcNAc = biological target: Gal3S(b1-3)GlcNAc
# In short: as §1
# Gal3S4S(b1-4)GlcNAc = biological target: Gal3S4S(b1-4)GlcNAc
# In short: as §1
# Gal4S(b1-4)GlcNAc = biological target: Gal4S(b1-4)GlcNAc
# In short: as §1
# [5] = biological target: GalNAc(b1-4)GlcNAc(b1-3)GalNAc(b1-4)GlcNAc
# In short: as §1
# Glc(b1-4)Glc = biological target: Glc(b1-4)Glc
# In short: as §1
# Glc(b1-6)Glc = biological target: Glc(b1-6)Glc
# In short: as §1
# [6] = biological target: GlcNAc(a1-4)Gal(b1-4)GlcNAc(b1-3)Gal(b1-4)GlcNAc
# In short: as §1
# [7] = biological target: GlcNAc(a1-6)Gal(b1-4)GlcNAc
# In short: as §1
# [8] = biological target: GlcNAc(b1-2)[GlcNAc(b1-4)]Man(a1-3)[GlcNAc(b1-4)][GlcNAc(b1-2)Man(a1-6)]Man(b1-4)GlcNAc(b1-4)GlcNAc
# In short: as §1
# [9] = biological target: GlcNAc(b1-3)Gal(b1-4)GlcNAc(b1-3)Gal(b1-4)GlcNAc(b1-3)Gal(b1-4)GlcNAc(b1-2)Man(a1-3)[GlcNAc(b1-3)Gal(b1-4)GlcNAc(b1-3)Gal(b1-4)GlcNAc(b1-3)Gal(b1-4)GlcNAc(b1-2)Man(a1-6)]Man(b1-4)GlcNAc(b1-4)[Fuc(a1-6)]GlcNAc
# In short: as §1
# GlcNAc(b1-3)GalNAc = biological target: GlcNAc(b1-3)GalNAc
# In short: as §1
# [10] = biological target: GlcNAc(b1-6)Gal(b1-4)GlcNAc
# In short: as §1
# [11] = biological target: Neu5Ac(a2-3)Gal(b1-3)GalNAc6S
# In short: as §1
# [12] = biological target: Neu5Ac(a2-3)Gal(b1-4)GlcNAc(b1-3)Gal(b1-4)GlcNAc(b1-3)[Neu5Ac(a2-3)Gal(b1-4)GlcNAc(b1-3)Gal(b1-4)GlcNAc(b1-6)]GalNAc
# In short: as §1
# [13] = biological target: Neu5Ac(a2-3)Gal(b1-4)[Fuc(a1-3)]GlcNAc(b1-3)Gal
# In short: as §1
# [14] = biological target: Neu5Ac(a2-3)Gal(b1-4)[Fuc(a1-3)]GlcNAc(b1-3)Gal(b1-4)[Fuc(a1-3)]GlcNAc(b1-3)Gal(b1-4)[Fuc(a1-3)]GlcNAc
# In short: as §1
# [15] = biological target: Neu5Ac(a2-3)Gal(b1-4)[Fuc(a1-3)]GlcNAc(b1-3)GalNAc
# In short: as §1
# [16] = biological target: Neu5Ac(a2-3)[GalNAc(b1-4)]Gal(b1-4)Glc
# In short: as §1
# Neu5Ac(a2-6)Gal = biological target: Neu5Ac(a2-6)Gal
# In short: as §1
# Neu5Ac(a2-6)GalNAc = biological target: Neu5Ac(a2-6)GalNAc
# In short: as §1
# [17] = biological target: Neu5Ac(a2-6)GalNAc(b1-4)GlcNAc
# In short: as §1
# Neu5Ac(b2-6)GalNAc = biological target: Neu5Ac(b2-6)GalNAc
# In short: as §1
binder,measurement,setting,value
B1,glycan array binding signal (z-score),[1],3.35
same,glycan array binding signal (z-score),[2],5.32
same,glycan array binding signal (z-score),[3],2.02
same,glycan array binding signal (z-score),[4],3.6
same,glycan array binding signal (z-score),Gal3S(b1-3)GlcNAc,-0.33
same,glycan array binding signal (z-score),Gal3S4S(b1-4)GlcNAc,-0.359
same,glycan array binding signal (z-score),Gal4S(b1-4)GlcNAc,-0.487
same,glycan array binding signal (z-score),[5],3.31
same,glycan array binding signal (z-score),Glc(b1-4)Glc,-0.25
same,glycan array binding signal (z-score),Glc(b1-6)Glc,-0.304
same,glycan array binding signal (z-score),[6],-0.028
same,glycan array binding signal (z-score),[7],-0.358
same,glycan array binding signal (z-score),[8],-0.235
same,glycan array binding signal (z-score),[9],0.001
same,glycan array binding signal (z-score),GlcNAc(b1-3)GalNAc,-0.196
same,glycan array binding signal (z-score),[10],-0.23
same,glycan array binding signal (z-score),[11],-0.378
same,glycan array binding signal (z-score),[12],-0.038
same,glycan array binding signal (z-score),[13],-0.424
same,glycan array binding signal (z-score),[14],-0.241
same,glycan array binding signal (z-score),[15],-0.17
same,glycan array binding signal (z-score),[16],-0.505
same,glycan array binding signal (z-score),Neu5Ac(a2-6)Gal,-0.186
same,glycan array binding signal (z-score),Neu5Ac(a2-6)GalNAc,-0.481
same,glycan array binding signal (z-score),[17],-0.3
same,glycan array binding signal (z-score),Neu5Ac(b2-6)GalNAc,-0.388
